The campaign covered roughly 300,000 compounds. About 3,200 (1.1%) were called active. The full list was thinned out, with actives kept by preference. A number with no mark means an inactive call.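 Rule for the calls: active = inhibition above the campaign mean inhibition plus 3 SD (cut at about 35% in these data); inactive = the rest.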
target: Glutathione S-transferase omega-1 (Homo sapiens) (UniProt P78417); assay: inhibitors of recombinant GSTO1, primary screen, counter-screen for RBBP9 inhibitor project, biochemical, fluorescence polarization (AID 1974); conditions: recombinant GSTO1, activity-based probe fluorescence polarization; at 5.96 µM; stronger effect = higher value;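 note: 0% = GSTO1-1 with DMSO and 100% = wells lacking GSTO1-1 enzyme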
Sequence (P78417 whole entry, looked up): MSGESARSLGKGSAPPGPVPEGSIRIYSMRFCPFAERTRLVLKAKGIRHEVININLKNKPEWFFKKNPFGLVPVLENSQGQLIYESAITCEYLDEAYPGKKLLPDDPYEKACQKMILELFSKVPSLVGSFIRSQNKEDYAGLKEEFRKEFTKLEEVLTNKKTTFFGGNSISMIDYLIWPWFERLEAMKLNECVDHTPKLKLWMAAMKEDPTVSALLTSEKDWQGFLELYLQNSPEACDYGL

Row | Structure (SMILES) | inhibition
1 | Cc1cc(O)c(Sc2ccccc2)c(=O)o1 | 10.2%
2 | COc1ccc(-c2csc(Nc3ccc(O)cc3)n2)cc1 | 44.8% (active)
3 | CCN(C(=O)CSc1nnc(-c2ccc(OC(F)F)cc2)n1N)C1CCS(=O)(=O)C1 (stereo unspecified) | -5.72%
4 | COc1ccc(NC(=O)CSc2nc3ccccc3c(=O)n2C)cc1 | -2.78%
5 | COc1cc(C(=O)NC2CCN(Cc3ccccc3)CC2)cc(Cl)c1OC(C)C | -0.77%
6 | COc1ccc(CN(C)C(=O)CC(c2ccccc2)c2ccccc2)cc1 | -5.61%
7 | COc1ccc(NS(=O)(=O)c2ccc(C)c(C(=O)NNC(=O)c3csc(N4CCOCC4)n3)c2)cc1 | -5.75%
8 | COc1ccccc1N(C)S(=O)(=O)c1ccc(Cl)c(C(=O)Nc2ccncc2)c1 | 1.75%
9 | COc1ccc(C(CCN(Cc2ccc(OC)c(OC)c2)C(=O)CCl)c2ccccc2)cc1 (stereo unspecified) | 87% (active)
10 | COc1ccc(OC)c(Nc2nc(-c3ccc(O)c(O)c3)cs2)c1 | 57.3% (active)
11 | CCCC(=O)Nc1ncnc2c1ncn2[C@@H]1O[C@@H]2OP(=O)(O)OC[C@H]2[C@H]1OC(=O)CCC | -0.48%
12 | O=c1[nH]c2ccccc2n2c(-c3ccccc3)nnc12 | 69.1% (active)
13 | COc1ccc(-c2csc(Cc3nc(O)cs3)n2)cc1 | 8.36%
14 | O=[N+]([O-])c1ccc(N/N=C2/CCCCC2c2ccccn2)c([N+](=O)[O-])c1 (stereo unspecified) | 27.8%
15 | COC(=O)c1ccc(CSc2nncn2N)cc1 | 61% (active)
16 | Cc1ccsc1/C=N/Nc1ccc(Cl)nn1 | -1.2%
17 | O=S(=O)(ON(c1ccccc1)S(=O)(=O)c1ccccc1)c1ccccc1 | -0.47%
18 | Cn1c(-c2ccc(F)cc2)cc2onc(-c3ccccc3Cl)c2c1=O | 2.68%
19 | CC(=O)CC[C@@H](C)O[C@@H]1OC(C)[C@H](O)CC1O (stereo partly specified) | -1.35%
20 | O=C(CCCn1c(SCC(=O)c2ccccc2)nc2ccccc2c1=O)NCC1CCCO1 (stereo unspecified) | -0.93%
21 | Cc1ccc(SCCSc2ncccn2)cc1 | -0.48%
22 | O=C(CSc1nc(=O)n2ccccc2n1)Nc1ccc2c(c1)OCCO2 | 3.74%
23 | CCCCN(CCCC)CCC(O)c1cc2c(Cl)cc(Cl)cc2c2cc(C(F)(F)F)ccc12 (stereo unspecified) | 7.04%

Row | Structure (SMILES) | inhibition
24 | Cc1cc(Cl)c(S(=O)(=O)N(C)C)cc1OCC(N)=O | -3.27%
25 | Cc1cc2nc3c(=O)n(Cc4ccccc4)c(=O)[nH]c3nc2cc1N | 44.9% (active)
26 | COc1ccc(Cc2nnc(SCC(=O)N(c3ccccc3)C(C)C)n(N)c2=O)cc1 | -0.68%
27 | c1ccc(NCc2cccc3ccccc23)nc1 | -6.32%
28 | Cc1ccc2c(c1)N(CC(=O)NCC1CCCO1)C(=O)CO2 (stereo unspecified) | -3.07%
29 | O=C(OCc1nnc(-c2ccccc2)o1)c1cc(=O)[nH]c2ccccc12 | 8.64%
30 | Cc1cc(C)n2nc(C(=O)OCC(=O)N(CCC#N)c3ccc(F)cc3)nc2n1 | 7.91%
31 | Cc1cc(N2CCN(S(=O)(=O)c3ccc(C)c(C)c3)CC2)c2ccccc2n1 | -2.63%
32 | CCN(C(=O)CSc1ncnc2c1cnn2-c1ccccc1)C1CCS(=O)(=O)C1 (stereo unspecified) | -42.3%
33 | COC1(C2=NCCN2)COc2ccccc2O1 (stereo unspecified) | 10.3%
34 | [O-][n+]1ccc(OCc2ccccc2)cc1 | 10.9%
35 | Cc1nc2ncnn2c(C)c1CCC(=O)N1CCN(C(=O)c2ccco2)CC1 | 50.8% (active)
36 | O=C(CNC(=O)c1cccnc1)N/N=C/c1cccnc1 | -0.23%
37 | Cc1ccccc1S(=O)(=O)N1[C@@H](c2cccc(Cl)c2)C(C(=O)O)=CC[C@H]1c1ccc(Cl)cc1 | -219%
38 | Cc1ccc2occ(/C=N/NC(=O)c3ccccc3C)c(=O)c2c1 | 23.9%
39 | O=C1C(Cl)=C(N2CCOCC2)C(=O)N1c1ccccc1 | 3.26%
40 | CCCCC1=CC2=CC(=O)C(C)(OC(=O)CC)C(=O)C2=CN1CCCOC(C)C (stereo unspecified) | 19.3%
41 | COc1cccc(N2CC(NC(=O)c3ccc4ccccc4c3)CC2=O)c1 (stereo unspecified) | -0.99%
42 | CCN(C(=O)COC(=O)c1sccc1C)c1c(N)n(Cc2ccccc2)c(=O)[nH]c1=O | 13.2%
43 | Cn1c(-c2ccc(C(F)(F)F)cc2)cc2onc(-c3ccccc3)c2c1=O | 4.73%
44 | O=C(Cc1c[nH]c2ccccc12)OCCOC(=O)Cc1c[nH]c2ccccc12 | -2.78%
45 | COC(=O)c1cc(CNC(=O)CC(C)c2ccccc2)ccc1OC (stereo unspecified) | 3.39%
46 | O=C(COC(=O)CNS(=O)(=O)c1ccc(F)c(F)c1F)NC1CCCC1 | 14.3%

Row | Structure (SMILES) | inhibition
47 | COc1ccccc1CC(=O)NCCc1c[nH]c2ccccc12 | 5.81%
48 | O=C(O)c1cccc(NC(=S)N/N=C/c2c[nH]c3ccccc23)c1 | 48.7% (active)
49 | CCOC(=O)N1CCC(NC(=O)COc2cc(=O)n(C)c3ccccc23)CC1 | -3.88%
50 | Oc1cc2c(cc1O)CN(C(=S)NCCc1ccc(Cl)cc1)CCC2 | -0.15%
51 | O=C(CCl)NNc1cccc(Cl)n1 | 50.5% (active)
52 | Cc1ccc(CSCC(=O)N(C)CC(=O)Nc2ccc(C)cc2)cc1 | -11.5%
53 | COc1ccc2oc(C(=O)N(CC(C)C)C3CCS(=O)(=O)C3)c(C)c2c1 (stereo unspecified) | -0.98%
54 | O=C(CN1C(=O)C2C3CCC(C3)C2C1=O)Oc1ccc2ccccc2c1 (stereo unspecified) | 12.6%
55 | C#CCOCCOCCOCCNc1nc(N2CCN(C(=O)Cn3cc(CCCCN)nn3)CC2)nc(N2CCN(C(=O)[C@H](CCCCN)n3cc(CCC(=O)O)nn3)CC2)n1 | 6.12%
56 | Cc1ccc(S(=O)(=O)N2CCCCC2)cc1C(=O)N(C)CC(=O)Nc1cccc(F)c1 | 6.24%
57 | CCC(Oc1ccccc1C)C(=O)Nc1ccc(S(=O)(=O)Nc2cc(C)on2)cc1 (stereo unspecified) | -0.82%
58 | CCOc1ccc(CC(=O)NCCS(=O)(=O)N2CCN(c3ccccc3)CC2)cc1 | 2.49%
59 | Brc1ccc(CSc2ccc(-c3ccco3)nn2)cc1 | -3.33%
60 | CN(C)CCn1c2c(c(SCC(=O)Nc3ccccc3C(F)(F)F)nc1=O)CCCC2 | -0.08%
61 | CCCc1nc2ccccc2c(=O)n1NC(=O)c1c(O)c2ccccc2[nH]c1=O | 5.47%
62 | Cc1ccc(NC(=O)CN(C)C(=O)Cn2nnc(-c3ccccc3)n2)cc1 | 1.43%
63 | CCOC(=O)c1cnc(-c2ccccc2)nc1Oc1ccc(C)cc1 | 2.24%
64 | Cn1c(NC(=O)c2ccccc2)nc2ccccc21 | 4.42%
65 | COc1ccc2c(c1)OC(O)(C(F)(F)C(F)F)CC2=O (stereo unspecified) | 42% (active)
66 | O=S(=O)(Nc1ccc(O)c2ccccc12)c1ccc(OC(F)(F)F)cc1 | 67.3% (active)
67 | CN(C(=O)COC(=O)c1cc(-c2ccco2)nc2ccccc12)C1CCS(=O)(=O)C1 (stereo unspecified) | 66.1% (active)
68 | C=CCNC(=O)c1cc(-c2ccccc2O)on1 | 3.47%
69 | O=C1c2ccccc2C(=O)c2c1cccc2N1CCN(C/C=C/c2ccccc2)CC1 | 1.48%

Row | Structure (SMILES) | inhibition
70 | c1coc(-c2nc3nc4ccccc4n3nc2-c2ccco2)c1 | 47.1% (active)
71 | O=C(OCC1OC(Oc2ccc(O)cc2)C(O)C(O)C1O)c1ccccc1 (stereo unspecified) | -6.08%
72 | O=C(N/N=C/c1ccc(O)c(O)c1)C1c2ccccc2Oc2ccccc21 | 35.5% (active)
73 | CCOc1ccc(S(=O)(=O)N2CCN(C(=S)NCC3CCCO3)CC2)cc1 (stereo unspecified) | 2.59%
74 | CN(C)C(=O)N=NC(=O)N(C)C | 1.15%
75 | COc1ccc(S(=O)(=O)N2CCCCC2)cc1NC(=O)COc1ccccc1 | -8.4%
76 | COc1ccc2c(c1)SC(C)CC2=O (stereo unspecified) | -1.85%
77 | CSc1nsc(NC(=O)Nc2ccccc2)n1 | -11%
78 | COC(=O)CCCC1=CC2=CC(=O)C(C)(OC(=O)c3cccs3)C(=O)C2=CN1CC1CC1 (stereo unspecified) | 43.3% (active)
79 | O=C(CN1CCC(NC(=O)Nc2ccccc2)CC1)Nc1cccc([N+](=O)[O-])c1 | 5.63%
80 | CCN(CCCNC(=O)CCn1c(=O)[nH]c2ccsc2c1=O)c1ccccc1 | 0.71%
81 | Cc1cccc(C(=O)NCCCN(C)CCCNC(=O)c2cccc(C)c2)c1 | -1.1%
82 | O=C(c1nnc(-c2ccc(Cl)cc2)o1)C1CCCC1 | -2.2%
83 | O=C(Cc1ccccc1)Nc1cccc(NC(=O)c2ccccc2)c1 | -4.68%
84 | Cc1cc(C)cc(NC(=O)NCc2ccccn2)c1 | 0.33%
85 | Cc1cccc(NS(=O)(=O)c2cc(Cl)ccc2Cl)n1 | -9.4%
86 | Oc1ccc2ccccc2c1N=Nc1nccs1 | 52% (active)
87 | COc1ccc(NS(=O)(=O)c2ccc(O)c(C(=O)OCC(=O)NC3CCCCC3)c2)cc1 | -9.76%
88 | Oc1ccc(N=Cc2sc3ccccc3c2Cl)cc1 | 87.7% (active)
89 | O=C(c1cc(C(=O)N2CCN(c3ccc(F)cc3)CC2)cc([N+](=O)[O-])c1)N1CCN(c2ccc(F)cc2)CC1 | 2.3%
90 | O=S(=O)(Nc1ccc(OC(F)(F)F)cc1)c1cccc2nonc12 | 10.2%
91 | CCC(C)N(C(=O)COC(=O)c1nc(Cl)ccc1Cl)C1CCS(=O)(=O)C1 (stereo unspecified) | -3.44%
